These sequences were tested against ELF4 (Homo sapiens, UniProt Q99607 1-663) (assay: DAPPL (digital affinity profiling via proximity ligation, sequencing); 10 mM Tris-HCl pH 7.5, 50 mM NaCl, 1 mM DTT, 4% glycerol, room temperature, 30 min; GST-TFs on glutathione beads, 16-mer random dsDNA library, 0.1% formaldehyde crosslink after washing; high values mean tight binding). Conditions: protein: recombinant; tags: N-terminal GST; dsDNA, one strand shown.
ELF4, sequence (Q99607 whole entry, the tested form may be a part): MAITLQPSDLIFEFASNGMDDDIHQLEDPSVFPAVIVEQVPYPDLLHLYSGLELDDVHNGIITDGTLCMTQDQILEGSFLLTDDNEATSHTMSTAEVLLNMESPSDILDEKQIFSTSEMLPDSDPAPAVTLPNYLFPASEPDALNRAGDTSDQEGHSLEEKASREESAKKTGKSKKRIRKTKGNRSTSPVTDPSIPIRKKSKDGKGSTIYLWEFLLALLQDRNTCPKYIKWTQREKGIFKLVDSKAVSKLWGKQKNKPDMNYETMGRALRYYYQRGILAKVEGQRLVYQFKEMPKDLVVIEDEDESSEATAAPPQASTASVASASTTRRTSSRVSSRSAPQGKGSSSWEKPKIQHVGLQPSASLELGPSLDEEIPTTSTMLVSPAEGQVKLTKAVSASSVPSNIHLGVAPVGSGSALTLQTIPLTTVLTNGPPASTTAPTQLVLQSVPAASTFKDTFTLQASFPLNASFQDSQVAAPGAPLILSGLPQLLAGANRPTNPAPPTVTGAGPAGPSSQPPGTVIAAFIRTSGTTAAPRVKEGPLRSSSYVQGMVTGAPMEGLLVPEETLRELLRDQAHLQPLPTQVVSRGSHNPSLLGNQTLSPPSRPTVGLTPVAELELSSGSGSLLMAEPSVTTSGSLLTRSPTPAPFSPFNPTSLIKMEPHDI
Summary of the method: (§1)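 Yeast served to express human transcription factors as GST fusions, which were then captured on glutathione beads and labelled with DNA barcodes. Pooled with a tag-only sample, they were incubated with 200 nmole of a 16-mer random double-stranded DNA library for 30 min at room temperature in Tris/NaCl/DTT/glycerol buffer, washed, crosslinked with 0.1% formaldehyde, ligated by proximity, amplified by PCR and sequenced. Dividing each hexamer's read frequency for a factor by its frequency for the tag-only sample gives the binding signal.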
GTCTAC was tested, and the binding signal was 1.09 fold enrichment (6-mer frequency, TF over GST control). With GCCCCA the binding signal was 1.07 fold enrichment (6-mer frequency, TF over GST control). With CGCCCG the binding signal was 1.11 fold enrichment (6-mer frequency, TF over GST control). With AAGGCA the binding signal was 1.03 fold enrichment (6-mer frequency, TF over GST control). TGGTGC was tested, and the binding signal was 1.07 fold enrichment (6-mer frequency, TF over GST control). In the case of CATACG, the binding signal is reported as 1.03 fold enrichment (6-mer frequency, TF over GST control). With AAGGGT the binding signal was 1.01 fold enrichment (6-mer frequency, TF over GST control). With TTGCCG the binding signal was 1.12 fold enrichment (6-mer frequency, TF over GST control). With ACATGG the binding signal was 1.21 fold enrichment (6-mer frequency, TF over GST control). GTTGAT was tested, and the binding signal was 1.15 fold enrichment (6-mer frequency, TF over GST control). In the case of CATCCA, the binding signal is reported as 1.02 fold enrichment (6-mer frequency, TF over GST control). With ATGCCG the binding signal was 1.19 fold enrichment (6-mer frequency, TF over GST control). CCGCTG was tested, and the binding signal was 1.06 fold enrichment (6-mer frequency, TF over GST control). With ACCACC the binding signal was 1.14 fold enrichment (6-mer frequency, TF over GST control). In the case of TGCCAA, the binding signal is reported as 1.12 fold enrichment (6-mer frequency, TF over GST control). GCGCGC was tested, and the binding signal was 1.08 fold enrichment (6-mer frequency, TF over GST control). In the case of GTCCCA, the binding signal is reported as 1.13 fold enrichment (6-mer frequency, TF over GST control). CCGATG was tested, and the binding signal was 1.14 fold enrichment (6-mer frequency, TF over GST control). CCATGC was tested, and the binding signal was 1.08 fold enrichment (6-mer frequency, TF over GST control). GCTGCC was tested, and the binding signal was 1.06 fold enrichment (6-mer frequency, TF over GST control). With TCAACA the binding signal was 1.07 fold enrichment (6-mer frequency, TF over GST control). In the case of GTCTTG, the binding signal is reported as 1.06 fold enrichment (6-mer frequency, TF over GST control). ACCACA was tested, and the binding signal was 1.11 fold enrichment (6-mer frequency, TF over GST control). In the case of TGGACC, the binding signal is reported as 1.06 fold enrichment (6-mer frequency, TF over GST control). With GCCCAC the binding signal was 1.18 fold enrichment (6-mer frequency, TF over GST control). CGGCCT was tested, and the binding signal was 1.12 fold enrichment (6-mer frequency, TF over GST control). For GGTTTT, the binding signal was 1.15 fold enrichment (6-mer frequency, TF over GST control). In the case of CCACCT, the binding signal is reported as 1.15 fold enrichment (6-mer frequency, TF over GST control). For TTGGTC, the binding signal was 1.13 fold enrichment (6-mer frequency, TF over GST control). With GGGTTC the binding signal was 1.12 fold enrichment (6-mer frequency, TF over GST control). In the case of ACGTTG, the binding signal is reported as 1.13 fold enrichment (6-mer frequency, TF over GST control). With CCACAC the binding signal was 1.1 fold enrichment (6-mer frequency, TF over GST control). In the case of TGGTCA, the binding signal is reported as 1.06 fold enrichment (6-mer frequency, TF over GST control). With AGCAAC the binding signal was 1.1 fold enrichment (6-mer frequency, TF over GST control). AAAGCG was tested, and the binding signal was 1.11 fold enrichment (6-mer frequency, TF over GST control). ATGGTG was tested, and the binding signal was 1.14 fold enrichment (6-mer frequency, TF over GST control). With TGCTGC the binding signal was 1.16 fold enrichment (6-mer frequency, TF over GST control). In the case of CATCGC, the binding signal is reported as 1.13 fold enrichment (6-mer frequency, TF over GST control).

These sequences were tested against T1, ELK4 (Homo sapiens, UniProt P28324-2 1-405) in the same assay as above. Conditions: protein: recombinant; tags: N-terminal GST; dsDNA, one strand shown.
T1 sequence: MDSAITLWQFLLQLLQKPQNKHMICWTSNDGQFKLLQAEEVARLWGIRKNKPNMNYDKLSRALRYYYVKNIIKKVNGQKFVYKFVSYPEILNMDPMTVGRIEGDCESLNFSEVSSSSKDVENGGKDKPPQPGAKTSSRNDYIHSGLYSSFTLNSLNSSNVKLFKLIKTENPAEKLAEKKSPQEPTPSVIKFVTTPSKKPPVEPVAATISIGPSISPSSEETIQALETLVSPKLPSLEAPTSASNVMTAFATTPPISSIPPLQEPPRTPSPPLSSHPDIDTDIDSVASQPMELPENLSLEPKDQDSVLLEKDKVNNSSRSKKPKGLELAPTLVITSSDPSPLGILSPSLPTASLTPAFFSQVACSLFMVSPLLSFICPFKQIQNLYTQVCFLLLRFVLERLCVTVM
Summary of the method: as §1
For GTCTAC, the binding signal was 1 fold enrichment (6-mer frequency, TF over GST control). In the case of GCCCCA, the binding signal is reported as 1.06 fold enrichment (6-mer frequency, TF over GST control). For CGCCCG, the binding signal was 1.09 fold enrichment (6-mer frequency, TF over GST control). With AAGGCA the binding signal was 1.03 fold enrichment (6-mer frequency, TF over GST control). For TGGTGC, the binding signal was 1.14 fold enrichment (6-mer frequency, TF over GST control). With CATACG the binding signal was 1.07 fold enrichment (6-mer frequency, TF over GST control). AAGGGT was tested, and the binding signal was 1.15 fold enrichment (6-mer frequency, TF over GST control). With TTGCCG the binding signal was 1 fold enrichment (6-mer frequency, TF over GST control). ACATGG was tested, and the binding signal was 1.22 fold enrichment (6-mer frequency, TF over GST control). In the case of GTTGAT, the binding signal is reported as 1.17 fold enrichment (6-mer frequency, TF over GST control). For CATCCA, the binding signal was 1.07 fold enrichment (6-mer frequency, TF over GST control). For ATGCCG, the binding signal was 1.15 fold enrichment (6-mer frequency, TF over GST control). For CCGCTG, the binding signal was 1.2 fold enrichment (6-mer frequency, TF over GST control). For ACCACC, the binding signal was 1.16 fold enrichment (6-mer frequency, TF over GST control). TGCCAA was tested, and the binding signal was 1.06 fold enrichment (6-mer frequency, TF over GST control). GCGCGC was tested, and the binding signal was 1.1 fold enrichment (6-mer frequency, TF over GST control). GTCCCA was tested, and the binding signal was 1.13 fold enrichment (6-mer frequency, TF over GST control). For CCGATG, the binding signal was 1.07 fold enrichment (6-mer frequency, TF over GST control). For CCATGC, the binding signal was 1.13 fold enrichment (6-mer frequency, TF over GST control). With GCTGCC the binding signal was 1.2 fold enrichment (6-mer frequency, TF over GST control). TCAACA was tested, and the binding signal was 1.03 fold enrichment (6-mer frequency, TF over GST control). With GTCTTG the binding signal was 1.02 fold enrichment (6-mer frequency, TF over GST control). With ACCACA the binding signal was 1.13 fold enrichment (6-mer frequency, TF over GST control). With TGGACC the binding signal was 1.03 fold enrichment (6-mer frequency, TF over GST control). With GCCCAC the binding signal was 1 fold enrichment (6-mer frequency, TF over GST control). For CGGCCT, the binding signal was 1.13 fold enrichment (6-mer frequency, TF over GST control). With GGTTTT the binding signal was 1.03 fold enrichment (6-mer frequency, TF over GST control). CCACCT was tested, and the binding signal was 1.21 fold enrichment (6-mer frequency, TF over GST control). For TTGGTC, the binding signal was 1.15 fold enrichment (6-mer frequency, TF over GST control). With GGGTTC the binding signal was 1 fold enrichment (6-mer frequency, TF over GST control). ACGTTG was tested, and the binding signal was 1.12 fold enrichment (6-mer frequency, TF over GST control). With CCACAC the binding signal was 1.04 fold enrichment (6-mer frequency, TF over GST control). With TGGTCA the binding signal was 1.04 fold enrichment (6-mer frequency, TF over GST control). For AGCAAC, the binding signal was 1.12 fold enrichment (6-mer frequency, TF over GST control). AAAGCG was tested, and the binding signal was 1.25 fold enrichment (6-mer frequency, TF over GST control). For ATGGTG, the binding signal was 1.17 fold enrichment (6-mer frequency, TF over GST control). With TGCTGC the binding signal was 1.22 fold enrichment (6-mer frequency, TF over GST control). With CATCGC the binding signal was 1.14 fold enrichment (6-mer frequency, TF over GST control).

The sequences below were run against T2, ELF3 (Homo sapiens, UniProt P78545 1-371) in the same assay as above. Conditions: protein: recombinant; tags: N-terminal GST; dsDNA, one strand shown.
T2 sequence: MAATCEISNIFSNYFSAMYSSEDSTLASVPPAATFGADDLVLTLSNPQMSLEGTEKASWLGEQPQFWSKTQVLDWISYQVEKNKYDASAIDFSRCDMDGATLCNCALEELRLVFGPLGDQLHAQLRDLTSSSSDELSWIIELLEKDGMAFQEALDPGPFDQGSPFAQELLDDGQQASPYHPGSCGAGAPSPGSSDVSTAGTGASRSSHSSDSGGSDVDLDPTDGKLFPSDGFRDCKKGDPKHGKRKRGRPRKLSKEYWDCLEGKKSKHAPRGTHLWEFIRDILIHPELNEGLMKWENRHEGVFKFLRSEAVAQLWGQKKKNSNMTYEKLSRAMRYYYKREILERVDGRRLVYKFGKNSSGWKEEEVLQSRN
Summary of the method: as §1
With CGCCCG the binding signal was 1.14 fold enrichment (6-mer frequency, TF over GST control). In the case of CATACG, the binding signal is reported as 1.07 fold enrichment (6-mer frequency, TF over GST control). For TTGCCG, the binding signal was 1.09 fold enrichment (6-mer frequency, TF over GST control). In the case of ACATGG, the binding signal is reported as 1.17 fold enrichment (6-mer frequency, TF over GST control). CCGCTG was tested, and the binding signal was 1.01 fold enrichment (6-mer frequency, TF over GST control). With ACCACC the binding signal was 1.21 fold enrichment (6-mer frequency, TF over GST control). For TGCCAA, the binding signal was 1.17 fold enrichment (6-mer frequency, TF over GST control). With GCGCGC the binding signal was 1.05 fold enrichment (6-mer frequency, TF over GST control). With GTCCCA the binding signal was 1.08 fold enrichment (6-mer frequency, TF over GST control). In the case of CCGATG, the binding signal is reported as 1.11 fold enrichment (6-mer frequency, TF over GST control). In the case of CCATGC, the binding signal is reported as 1.18 fold enrichment (6-mer frequency, TF over GST control). With TCAACA the binding signal was 1.12 fold enrichment (6-mer frequency, TF over GST control). In the case of ACCACA, the binding signal is reported as 1.02 fold enrichment (6-mer frequency, TF over GST control). For TGGACC, the binding signal was 1.19 fold enrichment (6-mer frequency, TF over GST control). In the case of GCCCAC, the binding signal is reported as 1.03 fold enrichment (6-mer frequency, TF over GST control). CGGCCT was tested, and the binding signal was 1.03 fold enrichment (6-mer frequency, TF over GST control). For GGTTTT, the binding signal was 1.14 fold enrichment (6-mer frequency, TF over GST control). With CCACCT the binding signal was 1.3 fold enrichment (6-mer frequency, TF over GST control). With GGGTTC the binding signal was 1.02 fold enrichment (6-mer frequency, TF over GST control). In the case of TGGTCA, the binding signal is reported as 1.1 fold enrichment (6-mer frequency, TF over GST control). In the case of AAAGCG, the binding signal is reported as 1.14 fold enrichment (6-mer frequency, TF over GST control). With ATGGTG the binding signal was 1.07 fold enrichment (6-mer frequency, TF over GST control). With TGCTGC the binding signal was 1.11 fold enrichment (6-mer frequency, TF over GST control).
